Eight compounds from PubChem BioAssay (NCI) can be followed below.

Test systems include SK-MEL-2 melanoma; EKVX NSCLC; SN12C renal; UO-31 renal; TK-10 renal; ACHN renal; CAKI-1 renal; A498 renal; CCRF-CEM leukemia; MOLT-4 leukemia; RPMI-8226 leukemia; OVCAR-8 ovarian; OVCAR-5 ovarian; SK-OV-3 ovarian; IGROV1 ovarian; OVCAR-3 ovarian; NCI/ADR-RES ovarian; HS 578T breast; OVCAR-4 ovarian.
Common to all, as to test: NCI-60 one-dose screen, 48 h (100 = growth as untreated, 0 = no growth, -100 = all killed)
Conditions in all cases: 10 µM unless noted

Compounds without any hit were thinned out: in the full panel of roughly 83,000, 20% have a hit.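 Compound tested at a single concentration for 48 hours in 96-well plates; a percent growth value below 10 was scored as active.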 Values without a mark were called inactive. Calls of active or inactive are those of the source.

Consider `Cc1cc(=O)[nH]c(N=Nc2c(O)[nH]c3ccccc23)n1`, for which the growth with SK-MEL-2 melanoma was 103%; with EKVX NSCLC, 111%; in the assay on SN12C renal it was 102%; with UO-31 renal, 84.9%; in the assay with TK-10 renal, 112%; with ACHN renal, 101%. For the same compound, the growth in the assay on CAKI-1 renal was 96.1%; in the assay on A498 renal it was 127%; with CCRF-CEM leukemia it was 94.6%; in the assay on MOLT-4 leukemia, 109%; in the assay on RPMI-8226 leukemia it was 105%; in the assay with OVCAR-8 ovarian it was 104%. In addition, the growth was 105% with OVCAR-5 ovarian; 112% in the assay on SK-OV-3 ovarian; 92.8% with IGROV1 ovarian; 112% in the assay with OVCAR-3 ovarian; 108% in the assay with NCI/ADR-RES ovarian.

With `OC(c1cccc(-n2ccc(C(F)(F)F)n2)c1)c1cnccc1NC1CCCCCC1` (centres undefined), the growth was 27.1% with SK-MEL-2 melanoma; 72.6% in the assay on EKVX NSCLC; 47.8% in the assay on SN12C renal; 41.5% in the assay with UO-31 renal; 86.7% with TK-10 renal; -32.2% (active) in the assay on ACHN renal. Moreover, the growth in the assay with CAKI-1 renal was 66.5%; in the assay with A498 renal, 60.4%; with CCRF-CEM leukemia, 8.54% (active); with MOLT-4 leukemia, -14.2% (active); in the assay on RPMI-8226 leukemia, -33.4% (active); with OVCAR-8 ovarian it was 6.25% (active). Further, the growth in the assay with OVCAR-5 ovarian was 15.2%; in the assay with IGROV1 ovarian it was 38.5%; in the assay with OVCAR-3 ovarian, 52.4%; with HS 578T breast, 49.8%; with NCI/ADR-RES ovarian, 30%.

Turning to `COc1ccc(-c2nc(SCCC(C)C)nc(N/N=C\c3cccc([N+](=O)[O-])c3)c2C#N)cc1`, the growth in the assay with SK-MEL-2 melanoma is 80.4%; in the assay with EKVX NSCLC, 40.9%; with SN12C renal, 35.5%; with UO-31 renal, 7.32% (active); with TK-10 renal, 42.5%; with ACHN renal, 15.8%. In addition, the growth with CAKI-1 renal is 22.6%; with A498 renal it was 41.2%; in the assay with CCRF-CEM leukemia it was 45.8%; with MOLT-4 leukemia, 73.1%; with OVCAR-8 ovarian it was 39.7%; in the assay with OVCAR-4 ovarian it was -13.3% (active). Further, the growth with SK-OV-3 ovarian is 63.4%; in the assay with IGROV1 ovarian, 38.8%; with HS 578T breast it was 9.44% (active); in the assay on NCI/ADR-RES ovarian it was 56.2%.

For the compound `CC1=C([Se]CC(OC(=O)[C@@H](CO)NC(=O)OC(C)(C)C)C(=O)NC(C)(C)C)C(=O)c2ccccc2C1=O` (some centres undefined), the growth in the assay on SK-MEL-2 melanoma is -79.1% (active); in the assay with EKVX NSCLC, -56% (active); with SN12C renal, -100% (active); with UO-31 renal, -100% (active); in the assay on TK-10 renal, -100% (active); with ACHN renal, -100% (active). In addition, the growth with CAKI-1 renal is -73.2% (active); in the assay with A498 renal it was 7.64% (active); in the assay with CCRF-CEM leukemia, -29% (active); with MOLT-4 leukemia it was -31.6% (active); in the assay with RPMI-8226 leukemia it was -33.7% (active); in the assay with OVCAR-8 ovarian it was -84.9% (active). The growth in the assay on OVCAR-4 ovarian is -100% (active); in the assay with SK-OV-3 ovarian it was -100% (active); in the assay with IGROV1 ovarian, -100% (active); in the assay with OVCAR-3 ovarian it was -100% (active); with HS 578T breast, -37.1% (active); in the assay with NCI/ADR-RES ovarian, -94.7% (active).

Regarding `CC1(C)CC(=O)C2=C(C1)N(c1ccc(OC(F)(F)F)cc1)C(N)=C(C#N)C2c1ccc(Cl)cc1` (centres undefined), the growth was 90.7% with SK-MEL-2 melanoma; 84.6% with EKVX NSCLC; 80% in the assay on SN12C renal; 89.9% in the assay with UO-31 renal; 89.7% with TK-10 renal; 71.4% in the assay with ACHN renal. Further, the growth is 60.8% with CAKI-1 renal; 94.4% in the assay on A498 renal; 96.5% in the assay on CCRF-CEM leukemia; 95.4% with MOLT-4 leukemia; 56.2% with OVCAR-8 ovarian; 91% with OVCAR-5 ovarian. For the same compound, the growth was 85% in the assay on OVCAR-4 ovarian; 62.7% with SK-OV-3 ovarian; 90.3% in the assay on IGROV1 ovarian; 94.5% in the assay with OVCAR-3 ovarian; 65.5% in the assay with HS 578T breast; 87.6% with NCI/ADR-RES ovarian.

With `COc1cc(C(=O)/C=C/c2c(C(F)(F)F)nc3sccn23)cc(OC)c1OC`, the growth in the assay on SK-MEL-2 melanoma is 12.2%; in the assay on EKVX NSCLC, 10.6%; with SN12C renal, 20.2%; with UO-31 renal it was -29.6% (active); in the assay on TK-10 renal it was 21.9%; in the assay with ACHN renal it was -69.4% (active). Also, the growth in the assay with CAKI-1 renal was -16.5% (active); with A498 renal, 61.4%; with CCRF-CEM leukemia, -9.49% (active); in the assay on MOLT-4 leukemia it was 0.936% (active); with OVCAR-8 ovarian, 12.2%; in the assay with OVCAR-5 ovarian it was 15.1%. Further, the growth in the assay with OVCAR-4 ovarian was 17.8%; with SK-OV-3 ovarian, 2.13% (active); with IGROV1 ovarian it was 23%; in the assay on OVCAR-3 ovarian, -30.6% (active); in the assay with HS 578T breast, 37.4%; in the assay on NCI/ADR-RES ovarian, -3.02% (active).

As for `CCOC(=O)c1c(/C=C/C(=O)O)nc2ccccc2c1/C=C/c1ccccc1`, the growth with SK-MEL-2 melanoma is 47.4%; in the assay on EKVX NSCLC it was 61.6%; in the assay on SN12C renal it was 27.1%; in the assay on UO-31 renal, 42.5%; in the assay on TK-10 renal it was 65.5%; in the assay on ACHN renal, 43.2%. Further, the growth is 62.3% in the assay on CAKI-1 renal; 8.83% (active) with A498 renal; 17.1% in the assay on CCRF-CEM leukemia; 25.5% in the assay on MOLT-4 leukemia; 10.9% in the assay with RPMI-8226 leukemia; 31.2% with OVCAR-8 ovarian. For the same compound, the growth is 60.5% in the assay with OVCAR-4 ovarian; 93.6% in the assay on SK-OV-3 ovarian; 52.1% with IGROV1 ovarian; 13.3% with OVCAR-3 ovarian; 18.7% with HS 578T breast; 32.7% in the assay with NCI/ADR-RES ovarian.

As to `CC(C)(C)CC(C)(C)Nc1c(-c2ccncc2)nc2cnccn12`, the growth with SK-MEL-2 melanoma is 106%; in the assay with EKVX NSCLC, 93.1%; with SN12C renal, 102%; in the assay on UO-31 renal, 86.7%; in the assay with TK-10 renal, 99.2%; with ACHN renal it was 87.7%. Further, the growth in the assay on CAKI-1 renal is 80.6%; in the assay with A498 renal, 90.9%; in the assay with CCRF-CEM leukemia it was 91.6%; with MOLT-4 leukemia, 94.1%; in the assay on OVCAR-8 ovarian, 95.6%; in the assay on OVCAR-5 ovarian, 93.7%. The growth in the assay on SK-OV-3 ovarian was 92.8%; with IGROV1 ovarian, 99.8%; in the assay on OVCAR-3 ovarian it was 102%; with HS 578T breast it was 92.2%; with NCI/ADR-RES ovarian it was 99.5%.
